Where “and” joins values, the source holds several entries; their conditions need not be identical. Equal entries are not always repeated. Some compounds were tested as several samples or in several runs, with calls that do not always agree. Calls of active or inactive are those of the source. How the source made its calls: active means hit-call score of the fitted dose curve at least 0.9, where 1 is the maximum; inactive means score below 0.9.
Assay: ATG_AP_2_CIS: Attagene CIS-FACTORIAL HepG2 Assay for human Activator Protein 2 (AP-2) (AID 2282932)
Settings: HepG2 AP-2 cis-reporter, Attagene transcription factor profiling; actives raise or lower the signal
Procedure: ATG_CIS is a cell-based, multiplexed-readout assay that uses HepG2, a human liver cell line, with measurements taken at 24 hours after chemical dosing in a 24-well plate.ATG_AP_2_CIS is one of 52 assay component(s) measured or calculated from the ATG_CIS assay. It is designed to make measurements of mRNA induction, a form of inducible reporter, as detected with fluorescence intensity signals by Reverse transcription polymerase chain reaction (RT-PCR) and Capillary electrophoresis technology.Data from the assay component ATG_AP_2_CIS was analyzed into 1 assay endpoint. This assay endpoint, ATG_AP_2_CIS, was analyzed with bidirectional fitting relative to DMSO as the negative control and baseline of activity. Using a type of inducible reporter, measures of mRNA for gain or loss-of-signal activity can be used to understand the reporter gene at the transcription factor-level as they relate to the gene TFAP2A and TFAP2B and TFAP2D. Furthermore, this assay endpoint can be referred to as a primary readout, because this assay has produced multiple assay endpoints where this one serves a reporter gene function. To generalize the intended target to other relatable targets, this assay endpoint is annotated to the dna binding intended target family, where the subfamily is basic helix-turn-helix leucine zipper.
Human liver HepG2 cells are transiently transfected with multiple reporter transcription units (MRTUs) in 6-well plates using FuGene 6 reagent (Roche; 3 ml FuGene/1 mg DNA). The MRTU constructs are regulated by a cis-regulating element (promoter). […] A major difference between the CIS and TRANS system is that in CIS activities of endogenous TFs are measured, whereas the TRANS assay evaluates changes in activities of exogenous, chimeric NR-Gal4 proteins. […] At the end of 24 hour incubation, total RNA was isolated using TriZol reagent (Invitrogen). The isolated RNA is then reverse-transcribed using oligo(dT) primer and Mo-MLV reverse transcriptase (Invitrogen) with DNAse I (Ambion) treatment for 30 min. The one-tenth of the produced cDNA was amplified by PCR using Taq DNA polymerase (Invitrogen) and two reporter sequence-specific primers. The PCR products were fluorescently labeled by primer extension with 6-arboxyfluorescein (6-FAM) 5'-labeled reporter sequence-specific primer (2 min at 95 C, 20 s at 68 C and 10 min at 72 C) and these products were digested with 5U of HpaI (New England Biolabs) for 2h at 37 C. The fragments were purified using Qiaquick PCR columns (Qiagen), analyzed on an ABI 3130xL genetic analyzer (Applied Biosystems) with peak positions identified by using a set of X-rhodamine (ROX)-labeled MapMarker1000 molecular weight standards (BioVentures). The raw capillary electrophoresis data was processed using Attagraph software (Attagene).

outcome, inactive:
CCCCCCCC[Si](OCC)(OCC)OCC, CC[C@H](NC(=O)c1cc(F)ccc1NS(=O)(=O)c1cccc2cccnc12)c1ccccc1, O=CCCCC=O, CCCCOC(=O)c1ccc(O)cc1, CC1=CC(=O)/C(=C(/C)O)C(=O)O1, CCCCCCCCCCCCO, Cc1ccc2oc(CN(Cc3ccccc3)C(=O)Nc3c(F)cc(F)cc3F)c(-c3ccc(Cl)cc3)c2c1, CCN(Cc1cccc(S(=O)(=O)O)c1)c1ccc(C(=C2C=CC(=[N+](CC)Cc3cccc(S(=O)(=O)O)c3)C=C2)c2ccccc2S(=O)(=O)[O-])cc1, CC/C(=C(/CC)c1ccc(O)cc1)c1ccc(O)cc1, C[C@]12CC[C@@H]3c4ccc(O)cc4CC[C@H]3[C@@H]1CC[C@H]2O, CCCCCCCCN(C)CCCCCCCC, CC(C)(C)c1csc(-c2cc3cc(OCc4ccccc4CC(=O)O)ccc3o2)n1, CCO[Si](CCCNC(N)=O)(OCC)OCC, Clc1ccccc1C(c1ccccc1)(c1ccccc1)n1ccnc1, c1ccc2n[nH]nc2c1, OC12N=C(c3ccccc3)SC1Cc1cc(Cl)ccc12 (stereo unspecified), CC1(C)NC(=O)N(c2ccc([N+](=O)[O-])c(C(F)(F)F)c2)C1=O, CCCCCCCCOC(=O)c1cc(O)c(O)c(O)c1, CCOC(=O)O[C@H](C)OC(=O)c1ccc2c(c1)cc(C(=O)NC1CCN(C(C)C)CC1)n2Cc1cc(-c2ccc(Cl)s2)on1, CC(C)(c1cc(Br)c(O)c(Br)c1)c1cc(Br)c(O)c(Br)c1, CC(O)CC(C)(C)O (stereo unspecified), O=C(O)Cc1cc(I)c(Oc2ccc(O)c(I)c2)c(I)c1, Cc1cc2c(cc1C(F)(F)F)N(C(=O)Nc1ccc(Oc3cccnc3C)nc1)CC2, CCCC(=O)OCCC(C)C, O=C1O[C@H]([C@@H](O)CO)C(O)=C1O, CC(C)(O)c1ccc(CNC(=O)c2cccnc2Oc2ccc3nonc3c2)cc1, O=C(O)c1ccccc1-n1cc(C(=O)O)c(=O)c2cc(Nc3c(F)cc(F)cc3Cl)c(Cl)cc21, COc1ccc2cc(S(=O)(=O)N[C@H](CC(=O)N[C@H](Cc3ccc(CN4[C@H](C)CCC[C@@H]4C)cc3)C(=O)N(C)C(C)C)c3ccc4c(c3)OCO4)ccc2c1, O=c1c(-c2ccc(O)cc2)coc2cc(O)cc(O)c12, CN1C(=O)CC[C@H]1c1cccnc1, COCC(C)OCC(C)OCC(C)O (stereo unspecified), Oc1ccccc1, CC[C@@H]1C[C@H](N(Cc2cc(C(F)(F)F)cc(C(F)(F)F)c2)C(C)=O)c2cc(C(F)(F)F)ccc2N1C(=O)OC(C)C, O=C1CCC(C2CCCCC2)CC1

AC50, active:
CCCCOC(=O)c1ccc(O)cc1 136 µM, COc1cc(C(=O)NC2CCN(C)CC2)ccc1Nc1ncc2c(n1)N(C1CCCC1)CC(F)(F)C(=O)N2C 0.89 µM, CC(C)(c1cc(Br)c(O)c(Br)c1)c1cc(Br)c(O)c(Br)c1 55.8 µM, CC(O)CC(C)(C)O (stereo unspecified) 0.0125 µM, O=C(O)Cc1cc(I)c(Oc2ccc(O)c(I)c2)c(I)c1 50.9 µM, O=c1c(-c2ccc(O)cc2)coc2cc(O)cc(O)c12 29.8 µM and 52.6 µM, O=C1CCC(C2CCCCC2)CC1 163 µM

Source: PubChem BioAssay (EPA / NIEHS)
